Compound activity as filed in PubChem BioAssay.
IDE exosite FP: exo-site inhibitors of human insulin-degrading enzyme; actives 6.3% (n = 17,000); P14735; purified IDE, FL-6b probe fluorescence polarization; active compounds read low; z-score at 20 µM;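 active = z-score of -3 or lower, meaning strong loss of probe binding signal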;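 note: His-tagged human IDE residues 42-1019 made in E. coli with 30 nM FL-6b probe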
Target sequence (P14735 42-1019 limits assumed): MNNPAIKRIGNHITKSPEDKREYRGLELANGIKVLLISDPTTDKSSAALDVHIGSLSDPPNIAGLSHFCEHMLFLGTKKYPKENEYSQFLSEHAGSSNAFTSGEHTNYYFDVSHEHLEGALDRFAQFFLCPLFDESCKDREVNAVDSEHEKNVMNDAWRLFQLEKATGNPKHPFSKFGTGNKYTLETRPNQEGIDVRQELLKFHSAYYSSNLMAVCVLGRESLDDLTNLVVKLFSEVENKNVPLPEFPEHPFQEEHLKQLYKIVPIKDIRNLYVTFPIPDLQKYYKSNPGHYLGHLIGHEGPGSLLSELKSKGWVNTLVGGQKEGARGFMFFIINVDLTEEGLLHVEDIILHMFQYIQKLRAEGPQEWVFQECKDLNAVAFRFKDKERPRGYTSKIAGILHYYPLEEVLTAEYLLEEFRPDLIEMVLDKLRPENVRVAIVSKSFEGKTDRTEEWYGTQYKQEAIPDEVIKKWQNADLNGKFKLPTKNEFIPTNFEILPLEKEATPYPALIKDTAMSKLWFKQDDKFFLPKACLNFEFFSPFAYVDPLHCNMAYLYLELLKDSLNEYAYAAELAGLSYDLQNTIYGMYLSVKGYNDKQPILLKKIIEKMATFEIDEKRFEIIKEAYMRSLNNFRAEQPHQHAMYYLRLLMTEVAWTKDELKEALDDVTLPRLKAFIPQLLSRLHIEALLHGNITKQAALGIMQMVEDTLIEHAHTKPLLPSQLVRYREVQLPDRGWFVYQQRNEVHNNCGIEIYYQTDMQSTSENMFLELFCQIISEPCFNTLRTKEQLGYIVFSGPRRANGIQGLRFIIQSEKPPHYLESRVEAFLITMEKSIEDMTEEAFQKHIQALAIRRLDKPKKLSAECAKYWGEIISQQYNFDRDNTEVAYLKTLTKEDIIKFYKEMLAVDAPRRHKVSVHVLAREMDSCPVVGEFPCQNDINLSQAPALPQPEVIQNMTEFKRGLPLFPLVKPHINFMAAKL
* hit, by the source's call. This excerpt belongs to a sample that is enriched for hits.

SMILES	IDE exosite FP
O=C(c1ccncc1)N1CC(=O)N2[C@H](C1)[C@H](c1ccc(-c3ccccc3)cc1)[C@@H]2CO	1.3
CN1CCCCN2[C@H](C1)[C@@H](c1ccc(C#Cc3ccccc3F)cc1)[C@@H]2CO	-3.4*
COc1ccc(S(=O)(=O)N2CC[C@H]3[C@H](CO)Nc4ccc(Br)cc4[C@H]32)cc1	-0.3
O=C(c1cccnc1)N1C[C@@H]2N[C@H](C1)C2c1ccc(-c2ccccc2)cc1 (stereo partly drawn)	-2.8
Cc1ccccc1-c1ccc([C@H]2[C@@H](CO)N3C(=O)CN(C(=O)Nc4ccc(F)cc4)C[C@H]23)cc1	-21*
COc1cccc(-c2ccc(C3[C@H]4CNC[C@@H]3N4C(=O)Nc3ccc4c(c3)OCO4)cc2)c1 (stereo partly drawn)	-2.8
COc1cccc(C#Cc2ccc([C@@H]3[C@@H](CO)N4C(=O)CN(C(=O)Cc5ccccc5)C[C@H]34)cc2)c1	2.2
O=C(C[C@@H]1CC[C@H](NC(=O)Nc2ccc(C(F)(F)F)cc2)[C@@H](CO)O1)NCc1cccc(F)c1	1.9
COc1cccc(NC(=O)N2C[C@H](O)COC[C@@H]3O[C@H](CC(=O)N(C)C)CC[C@H]32)c1	-0.42
COc1ccc2c3c([nH]c2c1)[C@H](CO)N(C(C)=O)CC31CCN(C(=O)Nc2ccc(F)cc2F)CC1	0.53
CO[C@@H]1CN(C)C(=O)c2cc(NC(=O)c3ccc(Oc4ccccc4)cc3)ccc2OC[C@H](C)NC[C@H]1C	-7.6*
N#C[C@@H]1N[C@@H](CO)[C@@H]1c1ccc(C2=CCCCC2)cc1	0.9
CC(C)C#Cc1ccc([C@H]2[C@H]3CN(Cc4ccccn4)CCCCN3[C@H]2CO)cc1	0.76
O=C(c1ccncc1)N1CC2(C1)[C@@H](c1ccccc1)[C@@H](CO)N2CC1CC1	-0.48
N#C[C@@H]1[C@H](c2ccccc2-c2cccc(F)c2)[C@H](CO)N1C(=O)C1CC1	0.092
CN1C(=O)c2cc(NC(=O)Nc3ccccc3F)ccc2OC[C@@H]2O[C@@H](CC(=O)NCCc3ccncc3)CC[C@@H]21	-0.21
Cc1ccccc1-c1ccc([C@H]2[C@H](CO)N3CCCCN(C(=O)Nc4ccc(F)cc4)C[C@@H]23)cc1	-2.4
CN1CCCCN2[C@H](C1)[C@H](c1ccc(C#Cc3ccccc3F)cc1)[C@@H]2CO	-3.9*
COCC#Cc1ccc([C@H]2[C@@H](CO)N3C(=O)CN(C(=O)Nc4cc(F)ccc4F)C[C@@H]23)cc1	0.11
O=C(c1ccccc1)N1CC(=O)N2[C@@H](CO)[C@H](c3ccc(-c4ccccc4)cc3)[C@@H]2C1	-2.6
COc1ccc(C#Cc2ccc([C@@H]3[C@H](CO)N4CCCCN(Cc5ccncc5)C[C@@H]34)cc2)cc1	1.2
O=C(c1ccc2c(c1)OCO2)N1CC(=O)N2[C@H](CO)[C@H](c3ccc(C#CCC4CCCC4)cc3)[C@H]2C1	1.4
CCS(=O)(=O)N1CC(=O)N2[C@H](CO)[C@@H](c3ccc(C4=CCCCC4)cc3)[C@@H]2C1	-0.2
CCC(=O)NC[C@H]1[C@@H](c2ccc(-c3ccccc3)cc2)[C@@H](CO)N1C(=O)C1CC1	-0.76
CN(C)C(=O)c1ccc(-c2ccc([C@@H]3[C@@H](CO)N4CCCCN(Cc5ccncc5)C[C@H]34)cc2)cc1	1.1
SMILES	IDE exosite FP
Cc1ccccc1-c1ccc([C@@H]2[C@H]3CN(C(=O)Nc4ccccc4)CCCCN3[C@H]2CO)cc1	0.79
Cc1ccccc1-c1ccc(C2[C@@H]3CN(S(=O)(=O)c4ccccc4)C[C@H]2N3)cc1 (stereo partly drawn)	-10*
COc1ccc(C#Cc2ccc([C@@H]3[C@H](CO)N4CCCCN(S(=O)(=O)c5ccccc5)C[C@@H]34)cc2)cc1	1.2
COc1ccccc1-c1ccc([C@H]2[C@@H](CO)N3CCCCN(S(=O)(=O)c4cn(C)cn4)C[C@@H]23)cc1	0.4
OC[C@@H]1[C@H](c2ccc(C#Cc3ccccc3F)cc2)[C@H]2CN(Cc3cncnc3)CCCCN12	-9.7*
CCCNC(=O)N1C[C@@H](C)[C@H](OC)CN(C)C(=O)c2ccc(NC(=O)CC)cc2OC[C@H]1C	0.11
Cc1cccc(-c2ccc([C@@H]3[C@H](CO)N4CCCCN(S(=O)(=O)c5ccccc5F)C[C@@H]34)cc2)c1	-22*
O=C(C[C@@H]1CC[C@H]2[C@@H](COC[C@@H](O)CN2Cc2ccc(C(F)(F)F)cc2)O1)N1CCc2ccccc2C1	0.79
COCC(=O)N1CC(=O)N2[C@@H](CO)[C@H](c3ccc(-c4ccccc4F)cc3)[C@@H]2C1	0.036
O=C(Nc1cc(F)ccc1F)N1CC(=O)N2[C@H](CO)[C@@H](c3ccc(C#CC4CCCCC4)cc3)[C@@H]2C1	4.6
COCC(=O)N1CCCCN2[C@H](CO)[C@H](c3ccc(C#Cc4cccnc4)cc3)[C@@H]2C1	-3.1*
COc1ccc2c3c(n(C)c2c1)[C@H](CO)N(C(C)=O)CC31CCN(C(=O)c2cnccn2)CC1	-1.6
C/C=C/c1ccc([C@@H]2[C@H](CO)N3CCCCN(C(=O)CN(C)C)C[C@@H]23)cc1	3.9
O=C(CC1CC1)N1CC(=O)N2[C@H](CO)[C@H](c3ccc(/C=C/c4ccccc4)cc3)[C@@H]2C1	-1.5
COc1ccccc1NC(=O)N1C[C@@H]2N[C@H](C1)C2c1ccc(/C=C/c2ccccc2)cc1 (stereo partly drawn)	-0.39
C/C=C/c1ccc([C@@H]2[C@@H](CNC(=O)CC)N(C(=O)COC)[C@H]2CO)cc1	2.4
COc1ccc(C#Cc2ccc([C@@H]3[C@H](CO)N4CCCCN(C)C[C@@H]34)cc2)cc1	-0.084
COc1ccc(S(=O)(=O)N2C[C@H](O)COC[C@H]3O[C@H](CC(=O)N[C@H]4CCN(Cc5ccccc5)C4)CC[C@@H]32)cc1	-1.2
C[C@H](NC(=O)[C@@H]1[C@@H](CO)[C@@H]2Cn3c(ccc(-c4ccccc4F)c3=O)[C@H]1N2)c1ccccc1	0.14
CCc1cnc(N2[C@@H](C#N)[C@@H](c3ccc(-c4cccc(F)c4)cc3)[C@@H]2CO)s1	-0.99
O=C(c1ccncc1)N1CC(=O)N2[C@H](C1)[C@H](c1ccc(-c3ccccc3F)cc1)[C@@H]2CO	-0.15
COc1cccc(NC(=O)N2CC(=O)N3[C@H](CO)[C@H](c4ccc(C#CCC5CCCC5)cc4)[C@@H]3C2)c1	0.7
COc1cccc(-c2ccc([C@@H]3[C@@H](CO)N4CCCCN(C(=O)c5ccc(F)cc5)C[C@H]34)cc2)c1	-1.7
CN(C)CC(=O)N1CCCCN2[C@H](CO)[C@H](c3ccc(-c4ccccc4)cc3)[C@H]2C1	2.3
COc1ccc(C#Cc2ccc([C@@H]3[C@H](CO)N4C(=O)CN(C(=O)Nc5ccccc5F)C[C@@H]34)cc2)cc1	3.5
SMILES	IDE exosite FP
O=C(Nc1ccccc1F)N1CCCCN2[C@H](CO)[C@@H](c3ccc(C#Cc4ccccc4)cc3)[C@@H]2C1	-0.69
O=C(C[C@H]1CC[C@H]2[C@@H](COC[C@H](O)CN2Cc2cc(F)cc(F)c2)O1)Nc1nccs1	-2.7
CC(C)C#Cc1ccc([C@H]2[C@@H](C#N)N(C(=O)c3cccc(F)c3)[C@@H]2CO)cc1	-0.23
CCC(=O)N1CCCCN2[C@H](C1)[C@@H](c1ccc(C#Cc3cccnc3)cc1)[C@@H]2CO	-2.4
CC(=O)N1CCCCN2[C@H](CO)[C@@H](c3ccc(-c4cccc(C)c4)cc3)[C@H]2C1	-5.7*
CCCC#Cc1ccc([C@H]2[C@H](CO)N3C(=O)CN(C(=O)c4ccncc4)C[C@@H]23)cc1	4.1
COc1cccc(NC(=O)N2CC(=O)N3[C@H](C2)[C@H](c2ccc(C4=CCCC4)cc2)[C@@H]3CO)c1	3.5
